# PubChem BioAssay (NCATS)
# Several values for one entry are separate records, joined by “and”; a condition that tells them apart may be missing. Equal entries are not always repeated. Values without a mark were called inactive. Results filed as inconclusive are left out. Activity calls are given as the source filed them. Unless noted, calls follow the shape of the dose curve; as a rule, active = well fitted curve in the direction sought with a large enough effect; inconclusive = small, poorly fitted or top-dose-only effect, or another doubt; inactive = no such curve, though single readings can be large; an effect the other way counts as inactive or inconclusive.
# Key:
# Tov-21-G = test: Primary qHTS to identify gynecologic anti-cancer compounds using libraries of approved drugs and bioactive compounds (AID 1345084); conditions: Gynecologic cancer cell panel viability, ATPlite luminescence, 48 h; series mostly up to 57.5 µM; also: nearly all actives have a fitted effect of over 55% in size; also: potency is read from the fitted curve at half-maximal effect
# Method in brief: (§1)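 Cells, 1,000 per well, were allowed to settle for 16 h at 37 C before compound addition. Five concentrations were tested for 48 h, and viability was read by ATPlite luminescence after 15 min at room temperature.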
# Tov112D = test: as above; conditions: Gynecologic cancer cell panel viability, ATPlite luminescence, 48 h; series mostly up to 57.5 µM
# Method in brief: as §1
# [1] = Drug repurposing screens with cells derived from glioblastoma tumor samples (AID 1345199); conditions: GBM patient neurospheres viability, ATP luminescence, 48 h; also: nearly all actives have a fitted effect of over 40% in size; also: potency is read from the fitted curve at half-maximal effect; as to activity, negative = cell killing: % is scaled to controls: 0 for no effect and ±100 for the full control effect
# Method in brief: (§2)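 Primary testing used CD133+ neurospheres from four GBM patients, seven concentrations, 48 h exposure and ATP-based viability; confirmation added three slower-growing patient lines.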
# astro = test: as above; conditions: viability, ATP luminescence, 48 h; series mostly up to 45.9 µM
# Method in brief: as §2
# [2] = qHTS assay to identify inhibitors of the type 1 interferon - major histocompatibility complex class I in skeletal muscle: Counter screen cell viability and HiBit confirmation (AID 1347412); conditions: iHSKM muscle cells + IFN-b, HiBiT or CellTiter-Glo, 24 h; Potency: HiBiT unless noted; Viability, at 45.9 µM (top of the series); also: % is scaled to controls: 0 for no effect and ±100 for the full control effect; nearly all actives have a fitted effect of over 60% in size
# Method in brief: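 Human myoblast knock-in line, 4.0 ng/ml IFN-beta stimulation, 24 h compound treatment. Endpoints: HiBiT lytic luminescence (HLA-B level) and CellTiter Glo (ATP). Dosing 12 concentrations, 3-fold steps, 46 uM highest final.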
# [3] = qHTS assay for small molecule activators of the human pregnane X receptor (PXR) signaling pathway (AID 720659; call rule not given here; also: 0% is about no effect); conditions: DPX-2 HepG2 CYP3A4-luciferase, 24 h; series mostly up to 92.3 µM
# [4] = molecular target: Nuclear receptor subfamily 1 group I member 2 (Rattus norvegicus) (UniProt Q9R1A7); test: qHTS assay for small molecule activators of the rat pregnane X receptor (rPXR) signaling pathway (AID 651751; call rule not given here; also: 0% is about no effect); conditions: rPXR reporter cells, luciferase (One-Glo), 24 h
# [5] = at 45.9 µM (top of the series), tumour line B
# [6] = at 45.9 µM (top of the series), tumour line D
# [7] = at 46 µM (top of the series), tumour line A
# [8] = at 46.1 µM (top of the series), tumour line C
# Chain of Nuclear receptor subfamily 1 group I member 2 (Rattus norvegicus) (Q9R1A7 whole entry, looked up): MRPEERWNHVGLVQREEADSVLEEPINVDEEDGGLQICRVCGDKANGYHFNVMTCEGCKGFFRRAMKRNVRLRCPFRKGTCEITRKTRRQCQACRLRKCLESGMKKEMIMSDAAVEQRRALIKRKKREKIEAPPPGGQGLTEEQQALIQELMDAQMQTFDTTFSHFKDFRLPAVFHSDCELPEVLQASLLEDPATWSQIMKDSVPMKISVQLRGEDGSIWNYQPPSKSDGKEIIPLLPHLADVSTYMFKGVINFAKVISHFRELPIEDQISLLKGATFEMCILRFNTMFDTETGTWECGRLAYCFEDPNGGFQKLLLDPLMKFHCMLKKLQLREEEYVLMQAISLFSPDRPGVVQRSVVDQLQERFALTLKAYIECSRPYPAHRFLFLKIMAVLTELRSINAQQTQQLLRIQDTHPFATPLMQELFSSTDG
smiles,measurement,setting,value
CC(=O)OCC(=O)[C@@]1(O)CC[C@H]2[C@@H]3CCC4=CC(=O)C=C[C@]4(C)[C@H]3[C@@H](O)C[C@@]21C,Potency,Tov-21-G,inactive
same,Potency,Tov112D,inactive
same,"activity, negative = cell killing",[1]; [5],-3.24%
same,"activity, negative = cell killing",[1]; [6],-10.4%
same,"activity, negative = cell killing",[1]; [7],-4.22%
same,"activity, negative = cell killing",[1]; [8],5.52%
same,Potency,astro,inactive
same,Potency,[2],inactive
Cc1ccc(Nc2c(F)cccc2Cl)c(CC(=O)O)c1,Potency,Tov-21-G,inactive
same,Potency,Tov112D,inactive
same,"activity, negative = cell killing",[1]; [5],-6.28%
same,"activity, negative = cell killing",[1]; [6],-3.08%
same,"activity, negative = cell killing",[1]; [7],-32.8%
same,"activity, negative = cell killing",[1]; [8],-3.92%
same,Potency,astro,inactive
COc1cc(C(=S)N2CCOCC2)cc(OC)c1OC,Potency,Tov-21-G,inactive
same,Potency,Tov112D,inactive
same,"activity, negative = cell killing",[1]; [5],-7.77%
same,"activity, negative = cell killing",[1]; [6],-20%
same,"activity, negative = cell killing",[1]; [7],-25.7%
same,"activity, negative = cell killing",[1]; [8],-20.5%
same,Potency,astro,inactive
C[C@H]1C[C@H]2[C@@H]3CCC4=CC(=O)C=C[C@]4(C)[C@@]3(Cl)[C@@H](O)C[C@]2(C)[C@@]1(O)C(=O)CO,Potency,Tov-21-G,inactive
same,Potency,Tov112D,inactive
same,"activity, negative = cell killing",[1]; [5],-17%
same,"activity, negative = cell killing",[1]; [6],-11.6%
same,"activity, negative = cell killing",[1]; [7],-29.5%
same,"activity, negative = cell killing",[1]; [8],-24.3%
same,Potency,astro,inactive
same,Potency,[2],inactive
same,outcome,[3],inactive
CN=C(NC#N)Nc1ccc(C2=NNC(=O)CC2C)cc1 (stereo not drawn),Potency,Tov-21-G,inactive
same,Potency,Tov112D,inactive
same,"activity, negative = cell killing",[1]; [5],-9.56%
same,"activity, negative = cell killing",[1]; [6],17.5%
same,"activity, negative = cell killing",[1]; [7],-26.1%
same,"activity, negative = cell killing",[1]; [8],-22.3%
same,Potency,astro,inactive
CCCCC(=O)O[C@]1(C(=O)CO)CC[C@H]2[C@@H]3CCC4=CC(=O)CC[C@]4(C)[C@H]3[C@@H](O)C[C@@]21C,Potency,Tov-21-G,inactive
same,Potency,Tov112D,inactive
same,"activity, negative = cell killing",[1]; [5],-13.9%
same,"activity, negative = cell killing",[1]; [6],-13.5%
same,"activity, negative = cell killing",[1]; [7],-14.6%
same,"activity, negative = cell killing",[1]; [8],-22.7%
same,Potency,astro,inactive
same,Potency,[2],inactive
CCCC(=O)O[C@]1(C(=O)CO)CC[C@H]2[C@@H]3CCC4=CC(=O)CC[C@]4(C)[C@H]3[C@@H](O)C[C@@]21C,Potency,Tov-21-G,inactive
same,Potency,Tov112D,inactive
same,"activity, negative = cell killing",[1]; [5],1.95%
same,"activity, negative = cell killing",[1]; [6],-21.3%
same,"activity, negative = cell killing",[1]; [7],-2.7%
same,"activity, negative = cell killing",[1]; [8],6.32%
same,Potency,astro,inactive
same,Potency,[2],inactive
C[C@]12C=CC(=O)C=C1CC[C@@H]1[C@@H]2[C@@H](O)C[C@@]2(C)[C@H]1CC[C@]2(O)C(=O)CO,Potency,Tov-21-G,inactive
same,Potency,Tov112D,inactive
same,"activity, negative = cell killing",[1]; [5],-12.2%
same,"activity, negative = cell killing",[1]; [6],-11.3%
same,"activity, negative = cell killing",[1]; [7],-29.3%
same,"activity, negative = cell killing",[1]; [8],-10.5%
same,Potency,astro,inactive
same,Potency,[2],inactive
Cc1c(F)c(N2CCNC(C)C2)cc2c1c(=O)c(C(=O)O)cn2C1CC1 (stereo not drawn),Potency,Tov-21-G,inactive
same,Potency,Tov112D,inactive
same,"activity, negative = cell killing",[1]; [5],-3.48%
same,"activity, negative = cell killing",[1]; [6],3.74%
same,"activity, negative = cell killing",[1]; [7],-33%
same,"activity, negative = cell killing",[1]; [8],-2.18%
same,Potency,astro,inactive
CC1(C)O[C@@H]2C[C@H]3[C@@H]4CCC5=CC(=O)CC[C@]5(C)[C@@]4(F)[C@@H](O)C[C@]3(C)[C@]2(C(=O)CCl)O1,Potency,Tov-21-G,inactive
same,Potency,Tov112D,inactive
same,"activity, negative = cell killing","[1]; at 20 µM (top of the series), tumour line C",-1.51%
same,"activity, negative = cell killing","[1]; at 21.2 µM (top of the series), tumour line B",-4.88%
same,"activity, negative = cell killing","[1]; at 21.2 µM (top of the series), tumour line D",2.26%
same,"activity, negative = cell killing","[1]; at 21.3 µM (top of the series), tumour line A",3.38%
same,Potency,astro,inactive
C[C@]12CCC(=O)C=C1CC[C@H]1[C@@H]3CC[C@](O)(C(=O)CO)[C@@]3(C)C[C@H](O)[C@@]12F,Potency,Tov-21-G,inactive
same,Potency,Tov112D,inactive
same,"activity, negative = cell killing",[1]; [5],-5.55% and -2.43%
same,"activity, negative = cell killing",[1]; [6],-21.3% and -14.3%
same,"activity, negative = cell killing",[1]; [7],-18.5% and -26.2%
same,"activity, negative = cell killing",[1]; [8],-25.3% and 1.15%
same,Potency,astro,inactive
same,Potency,[2],inactive
C[C@]12C=CC(=O)C=C1[C@@H](F)C[C@@H]1[C@@H]2[C@@H](O)C[C@@]2(C)[C@H]1CC[C@]2(O)C(=O)CO,Potency,Tov-21-G,inactive
same,Potency,Tov112D,inactive
same,"activity, negative = cell killing",[1]; [5],-7.25% and -6.51%
same,"activity, negative = cell killing",[1]; [6],-13.8% and -3.47%
same,"activity, negative = cell killing",[1]; [7],-18%
same,"activity, negative = cell killing",[1]; [8],-19.6% and -9.59%
same,Potency,astro,inactive
same,Potency,[2],inactive
CCCCN1CCCC1C(=O)Nc1c(C)cc(C)cc1C (stereo not drawn),Potency,Tov-21-G,inactive
same,Potency,Tov112D,inactive
same,"activity, negative = cell killing",[1]; [5],-5.63%
same,"activity, negative = cell killing",[1]; [6],-4.43%
same,"activity, negative = cell killing",[1]; [8],-15.9%
same,Potency,[1]; tumour line A,22.4 µM (active)
same,Potency,astro,inactive
CN(C)C(=S)SC(=S)N(C)C,Potency,Tov-21-G,8.91 µM (active)
same,Potency,Tov112D,28.2 µM (active)
same,"activity, negative = cell killing",[1]; [5],-2.75%
same,"activity, negative = cell killing",[1]; [6],-2.32%
same,"activity, negative = cell killing",[1]; [7],-14.5%
same,"activity, negative = cell killing",[1]; [8],-7.02%
same,Potency,astro,inactive
same,max response,[4],-1.67%
CC(=O)OCC(=O)[C@@]12N=C(C)O[C@@H]1C[C@H]1[C@@H]3CCC4=CC(=O)C=C[C@]4(C)[C@H]3[C@@H](O)C[C@@]12C,Potency,Tov-21-G,inactive
same,Potency,Tov112D,inactive
same,"activity, negative = cell killing",[1]; [5],-9.58%
same,"activity, negative = cell killing",[1]; [6],-6.5%
same,"activity, negative = cell killing",[1]; [7],-6.46%
same,"activity, negative = cell killing",[1]; [8],-22.2%
same,Potency,astro,inactive
same,Potency,[2],inactive
C#C[C@]1(O)CC[C@H]2[C@@H]3CCc4cc(OC5CCCC5)ccc4[C@H]3CC[C@@]21C,Potency,Tov-21-G,inactive
same,Potency,Tov112D,inactive
same,"activity, negative = cell killing",[1]; [8],-25.1%
same,Potency,[1]; tumour line A,4.47 µM (active)
same,Potency,[1]; tumour line B,10 µM (active)
same,Potency,astro,22.4 µM (active)
CCCCc1nc(Cl)c(CO)n1Cc1ccc(-c2ccccc2-c2nn[nH]n2)cc1,Potency,Tov-21-G,inactive
same,Potency,Tov112D,inactive
same,"activity, negative = cell killing",[1]; [5],-2.59%
same,"activity, negative = cell killing",[1]; [6],-10.9%
same,"activity, negative = cell killing",[1]; [8],-14.8%
same,Potency,astro,inactive
CCC(=O)c1c(O)cc(O)cc1O,Potency,Tov-21-G,inactive
same,Potency,Tov112D,inactive
same,"activity, negative = cell killing",[1]; [5],-0.713%
same,"activity, negative = cell killing",[1]; [6],-16.2%
same,"activity, negative = cell killing",[1]; [8],-2.44%
same,Potency,astro,inactive
